# Results published in PubChem BioAssay AID651595 (National Center for Advancing Translational Sciences (NCATS), 2012).
# Fewer than 10 of roughly 1,100 compounds were called active. Not shown: some 6% with an inconclusive outcome. The call rests on the fitted dose curve; in most records, active means well fitted cell-killing curve with a large enough effect; inconclusive means small, poorly fitted or top-dose-only effect; inactive means flat fitted curve, though single readings scatter. These entries were drawn from the full list.
# Assay: qHTS of Nrf2 Activators: Hit Validation in Cytotox Assay;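 further: compound exposure lasted 24 hours before the ATP readout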; on activity change, negative = cytotoxicity: 0% is about no effect
# Details: Cell viability counter-screen for Nrf2 activator hits; series mostly up to 46.1 µM; activity change, negative = cytotoxicity: at the top concentration
# Text: Many diseases have some form of oxidative stress injury and ties to inflammation, causing a host of problems for the patient. The antioxidant response element (ARE) plays an important role in alleviating the harmful effects of oxidative stress. The antioxidant response element (ARE) is a transcriptional regulatory element involved in the activation of genes coding for a number of antioxidant proteins and detoxifying enzymes. These enzymes work in concert to protect tissues from oxidative insults and chemical toxicities in human hepatocytes and immune cells. The protective effects of ARE activation are primarily triggered through Nrf2 (NF-E2-related factor) binding to and activating AREs. It is known that Nrf2 controls the production of over 250 antioxidant and detoxification proteins (Hu et al., 2006), thereby protecting tissues by increasing cellular antioxidant content and suppressing inflammatory signaling pathways. The transcription factor Nrf2 is a central link between oxidative chemicals, such as phenolic antioxidants and electrophilic compounds, and the activation of ARE. Nrf2 levels are constitutively low as a consequence of its interaction with Keap1, which targets its degradation (Zipper and Mulcahy, 2002). Electrophiles react with key cysteine residues in Keap1, releasing Nrf2 and allowing its translocation to the nucleus. Once within the nucleus, Nrf2 complexes with coactivators such as p300, and binds to the AREs to induce gene transcription of cytoprotective enzymes, resulting in the prevention of toxicity. Activation of Nrf2 protects tissues by increasing cellular antioxidant content and suppressing inflammatory signaling pathways. Identifying novel and potent Nrf2 activators by using the AREc32 cell line to detect ARE activation by small molecules will lead to the identification and development of probes to study protective pathways in multiple tissues. These specific probes are essential to study the ARE pathway, and eventually to determine whether this pathway does activate genes that could protect against a host of diseases, including cardiovascular diseases, obesity, diabetes, Alzheimer's, and Parkinson's disease.
# This project's aim is to identify novel and potent Nrf2 activators by using the AREc32 cell line to detect ARE activation by small molecules, which will lead to the identification and development of probes to study the ARE pathway. Cytotoxic compounds are flagged as active, and inactivity is desired in this assay.
# NIH Chemical Genomics Center [NCGC]
# NIH Molecular Libraries Probe Centers Network [MLPCN]
# Assay Submitter (PI): Curtis Klaassen, University of Kansas Medical Center
# Cell viability after compound treatment was measured using a luciferase-coupled ATP quantitation assay (CellTiter-Glo, Promega) in AREc32_fluc cells. The change of intracellular ATP content indicates the number of metabolically competent cells after compound treatment. AREc32_fluc cells were harvested from T225 flask and resuspended in phenol red free OPTI-MEM medium with 5% FBS. Then 5 microL of 200,000 cells/ml resuspended cells was dispensed into each well of white, solid bottom, 1536-well tissue culture-treated plates using a Multidrop Combi dispenser. After overnight culture at 37 degrees C with 5% CO2, a total of 23 nL of compounds at 7 selected concentrations from the cherry pick or positive control (40 uM stock of CDDO-IM and 2 mM of tBHQ) in DMSO was transferred to each well of the assay plate using a pintool (Kalypsys, San Diego, CA), and the plates were further incubated at 37 degrees C with 5% CO2 for 24 hours. After that, 4 microL of CellTilter-GloTM luminescent substrate mix (Promega) was added to each well. The plate was incubated at room temperature for 30 minutes. The plates were measured on a ViewLux plate reader (PerkinElmer) with clear filter.
# Potency means the concentration at half of the fitted maximal effect.
Compound,"activity change, negative = cytotoxicity",Potency
Fc1ccccc1-c1nc(-c2ccc(Cl)cc2)no1,-0.963% (inactive),
O=[N+]([O-])c1ccc(Cl)cc1N/N=C/c1ccncc1,6.03% (inactive),
COC(=O)c1ccc2nc(-c3cccc(Br)c3)c(Cc3ccccc3OC)n2c1,-1.22% (inactive),
Cc1ccc(N=C2NC(=O)S/C2=C\c2ccco2)cc1,-1.78% (inactive),
Clc1ccccc1NN=Cc1ccccn1,1.21% (inactive),
COc1ccc(C=O)cc1OS(=O)(=O)c1ccccc1[N+](=O)[O-],3.78% (inactive),
CCCn1c(-c2cccs2)nc2nc3ccccc3nc21,5.71% (inactive),
Cc1cc(NC(=O)c2ccccc2)nc2c1c(=O)oc1ccccc12,1.23% (inactive),
Cc1cc(=O)n2nc(-c3ccccc3)sc2c1C#N,1.07% (inactive),
O=C(Nc1nc2ccc(F)cc2s1)c1ccc([N+](=O)[O-])o1,-20.4% (inactive),
CCOC(=O)c1ccccc1N/C=C/C(=O)c1cccs1,-4.29% (inactive),
CS(=O)(=O)c1ccc2nc(NC(=O)CCS(=O)(=O)c3ccccc3)sc2c1,11.9% (inactive),
O=C(Nc1ccccn1)c1csc2c1CCCC2,-2.81% (inactive),
N#C/C(=C1/C(=O)Nc2ccc(Br)cc21)c1ccccn1,1.23% (inactive),
Brc1ccccc1/C=N/Nc1ccccn1,2.41% (inactive),
O=c1c2ccccc2oc2cc(Br)ccc12,-0.78% (inactive),
NC(=O)c1oc2ccccc2c1NC(=O)c1ccco1,-0.897% (inactive),
S=c1[nH]nc(-c2ccco2)n1/N=C/c1cccc(Cl)c1Cl,3.26% (inactive),
CCOC(=O)N1CCc2c(sc3c2C(=O)NC(c2ccccc2)N3)C1 (stereo not drawn),-11.2% (inactive),
O=C(Nc1ccccc1)N1CCn2c1nc1ccccc12,2.76% (inactive),
N/C(=N\OC(=O)c1ccco1)c1cccc(Br)c1,3.8% (inactive),
O=C(Nc1ccccn1)Nc1ccccc1Cl,6.29% (inactive),

Compound,"activity change, negative = cytotoxicity",Potency
c1ccc2c(-c3nc4ncccc4o3)cccc2c1,-2% (inactive),
O=C1C(Cl)=C(N2CCN(c3ccccc3[N+](=O)[O-])CC2)C(=O)c2ccccc21,,18.4 µM (active)
c1ccc(C2=Nn3c(nnc3-c3ccco3)SC2)cc1,6.11% (inactive),
O=C(CSc1nc2c(sc3ccccc32)c(=O)n1-c1ccccc1)NCc1ccco1,2.64% (inactive),
O=C(Cn1cnc2scc(-c3cccc([N+](=O)[O-])c3)c2c1=O)NCc1ccco1,-1.79% (inactive),
Clc1ccc(C=Cc2ccccn2)cc1,1.25% (inactive),
Oc1ccc2ccccc2c1N=Nc1ccccn1,,5.17 µM (active)
O=C(NC(=S)Nc1nc(-c2ccccc2)cs1)c1cccs1,0.308% (inactive),
CNc1ccccc(C(=O)/C=C/c2ccccc2OC)c1=O,0.226% (inactive),
CN(C)CCN(C(=O)/C=C/c1cccs1)c1nc2ccc(F)cc2s1,-13.7% (inactive),
CCOC(=O)c1sc(NC(=O)c2ccccc2F)c(C(N)=O)c1C,7.14% (inactive),
C=C(NC(=O)C(=C)NC(=O)c1csc(C2=NC3c4csc(n4)C4NC(=O)c5csc(n5)C(C(C)(O)C(C)O)NC(=O)C5CSC(=N5)/C(=C/C)NC(=O)C(C(C)O)NC(=O)c5csc(n5)C3(CC2)NC(=O)C(C)NC(=O)C(=C)NC(=O)C(=C)NC(=O)C(C(C)C)NC2C=Cc3c(C(C)O)cc(nc3C2O)C(=O)OC4C)n1)C(N)=O (stereo not drawn),-14.5% (inactive),
COc1ccccc1NC(=O)C(=O)Nc1ccccn1,-2.4% (inactive),
Cc1ccc(-c2nc3cccnc3s2)cc1NC(=O)c1ccco1,-5.81% (inactive),
c1cncc(-c2noc(-c3cccc4ccccc34)n2)c1,-0.825% (inactive),
Cn1c(N/N=C/c2cccs2)cc(=O)n(C)c1=O,1.17% (inactive),
Cc1cccc(NC(=O)Nc2ccccc2[N+](=O)[O-])n1,5.2% (inactive),
CC(=O)Nc1cc(-c2ccsc2)cn2c(-c3ccc(F)cc3)cnc12,-5.25% (inactive),
O=C(NC(=S)Nc1ccc(Br)cn1)c1cccs1,2% (inactive),
O=C(Nc1ccccc1F)c1cc(-c2ccco2)nc2ccccc12,9.87% (inactive),
O=c1[nH]c(/C=C/c2ccccc2[N+](=O)[O-])nc2ccccc12,0.48% (inactive),
O=C(/C=C/c1ccco1)Nc1cccnc1Cl,-10.5% (inactive),

Compound,"activity change, negative = cytotoxicity",Potency
O=[N+]([O-])c1ccc(/C=[N+](\[O-])[C@@H]2CCCC[C@@H]2/[N+]([O-])=C/c2ccc([N+](=O)[O-])o2)o1,,18.4 µM (active)
O=C(NCC1CCCO1)c1ccc([N+](=O)[O-])o1 (stereo not drawn),-12.8% (inactive),
CC(=O)c1ccccc1NC(=O)COC(=O)/C=C/c1ccc(C)o1,11.2% (inactive),
O=C(Nc1ccccn1)c1ccc(Cl)c([N+](=O)[O-])c1,0.552% (inactive),
Cc1ccc(S(=O)(=O)c2nc(S(C)(=O)=O)sc2N2CCC(C)CC2)cc1,-3.41% (inactive),
CC1(C)CC[C@]2(C(=O)n3ccnc3)CC[C@]3(C)[C@H](C(=O)C=C4[C@@]5(C)C=C(C#N)C(=O)C(C)(C)[C@@H]5CC[C@]43C)[C@@H]2C1,,8.2 µM (active)
O=C(Nc1cc2nn(-c3ccccc3)nc2cc1Cl)c1ccco1,5.66% (inactive),
S=C(NNc1ccc2ccccc2c1)NC1CCCCC1,-1.82% (inactive),
O=C(N/N=C/c1ccc(-c2cccc([N+](=O)[O-])c2)o1)c1cccs1,-2.3% (inactive),
Fc1cc(F)c2nc(Nc3nc4cc5c(cc4s3)OCO5)sc2c1,-28.7% (inactive),
Cc1ccc([N+](=O)[O-])cc1NC(=O)c1ccc(C(C)(C)C)cc1,-1.77% (inactive),
O=C(NC(=S)Nc1cnc2ccccc2c1)c1ccccc1,-0.119% (inactive),
CC(=O)c1sc2nc(-c3cccs3)cc(C(F)(F)F)c2c1N,-2.42% (inactive),
CC(=NNc1ccc2ccccc2n1)c1ccccc1O,-19.7% (inactive),
Clc1ccc(Br)cc1-c1nc(-c2ccncc2)no1,2.28% (inactive),
Fc1ccc2nc(Nc3nc4c(F)cc(F)cc4s3)sc2c1,-20.6% (inactive),
COc1cccc(-c2nc3n(n2)CCc2ccccc2-3)c1,-3.83% (inactive),
COc1ccccc1NC(=O)/C=C\c1ccco1,2.45% (inactive),
O=C(Nc1ccc(F)cc1)c1nsc(Cl)c1Cl,1.43% (inactive),
CCc1c(C)sc(NC(=O)c2ccco2)c1C#N,12.1% (inactive),
c1ccc(-c2nc3c4ccccc4ccn3c2Cc2ccsc2)cc1,-15.8% (inactive),
S=c1[nH]nc(-c2ccncc2)n1/N=C/C=C/c1ccco1,6.05% (inactive),

Compound,"activity change, negative = cytotoxicity",Potency
Cc1ccccc1NC(=O)/C(C#N)=C/c1ccsc1,0.178% (inactive),
Cc1ccc(S(=O)(=O)/N=C(/NNC(=O)c2cccc(Cl)c2)c2ccccc2)cc1,-0.738% (inactive),
Cc1nn(-c2ccc3ccccc3c2)c(=O)c2ccccc12,4.52% (inactive),
Cc1nc(-c2ccccn2)sc1C(=O)Nc1ccc(F)cc1,7.45% (inactive),
Cc1ccccc1OCC(=O)Nc1ccccc1CO,11.9% (inactive),
C#CCSc1nc(-c2ccccc2)cc(C(F)(F)F)c1C#N,5.58% (inactive),
Cc1nn2c(-c3ccco3)nnc2c2ccccc12,6.15% (inactive),
Cc1ccc(NC(=O)COCc2cc(-c3cccs3)on2)cc1Cl,5.1% (inactive),
COC(=O)C1=C(C)NC(=O)/C1=C\c1ccco1,-7.1% (inactive),
S=c1nc(-c2ccccc2)[nH]c2ccc(Br)cc12,8.86% (inactive),
O=C(Nc1cc(-c2nc3ncccc3o2)ccc1Cl)c1ccco1,11% (inactive),
CCOC(=O)c1ccccc1N/C=C/C(=O)c1ccccc1,1.71% (inactive),
O=C(Nc1nccc(-c2cccs2)n1)c1cccs1,-1.81% (inactive),
O=C1C(=Cc2ccccc2[N+](=O)[O-])Cc2ccccc21,-13.3% (inactive),
O=C(/C(C=Nc1ccc(F)cc1)=C(/O)c1ccco1)C(F)(F)F,0.0691% (inactive),
COC(=O)c1sccc1NC(=O)c1cccc(OC)c1,-4.2% (inactive),
Brc1ccc(-c2csc(N/N=C/c3ccco3)n2)cc1,8.79% (inactive),
CN1CCCC1CCNc1ccc2c(=O)c3ccccc3oc2c1 (stereo not drawn),0.572% (inactive),
O=c1oc2ccc(Cl)cc2nc1/C=C(\O)c1cccs1,-4.12% (inactive),
O=C(N=Nc1c(O)[nH]c2ccc(Br)cc12)c1ccco1,-0.259% (inactive),
CC1CCCCC1NC(=O)COC(=O)c1c2c(nc3ccccc13)/C(=C/c1ccco1)CC2 (stereo not drawn),-2.82% (inactive),
c1ccc(-c2cc3c(-n4cccc4)ncnc3o2)cc1,0.0297% (inactive),
